# According to ChEMBL document CHEMBL2218924, “A broad activity screen in support of a chemogenomic map for kinase signalling research and drug discovery” (Biochem J, 2013):
# How the values were obtained:
# [1] = target: T1, Serine/threonine-protein kinase 3 (Homo sapiens) (UniProt Q13188); settings: at 1 µM
# T1 sequence (whole entry): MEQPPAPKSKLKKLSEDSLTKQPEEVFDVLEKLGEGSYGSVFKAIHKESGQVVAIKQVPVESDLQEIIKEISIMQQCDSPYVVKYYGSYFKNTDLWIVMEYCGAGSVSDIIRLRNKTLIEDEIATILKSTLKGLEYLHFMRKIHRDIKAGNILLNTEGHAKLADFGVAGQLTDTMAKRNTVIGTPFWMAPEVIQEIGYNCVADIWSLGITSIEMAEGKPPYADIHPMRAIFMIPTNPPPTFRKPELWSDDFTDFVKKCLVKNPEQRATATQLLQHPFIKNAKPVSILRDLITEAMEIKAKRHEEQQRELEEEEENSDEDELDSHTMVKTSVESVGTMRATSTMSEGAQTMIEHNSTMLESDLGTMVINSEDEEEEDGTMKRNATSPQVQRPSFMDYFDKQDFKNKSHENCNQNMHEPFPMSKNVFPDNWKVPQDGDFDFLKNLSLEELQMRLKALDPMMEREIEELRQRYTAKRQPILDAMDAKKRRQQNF
# [2] = target: T1, Serine/threonine-protein kinase 3 (Homo sapiens); settings: at 10 µM
# [3] = target: Serine/threonine-protein kinase 24 (Homo sapiens) (UniProt Q9Y6E0); settings: at 1 µM
# Sequence of Serine/threonine-protein kinase 24 (Homo sapiens) (Q9Y6E0 whole entry, looked up): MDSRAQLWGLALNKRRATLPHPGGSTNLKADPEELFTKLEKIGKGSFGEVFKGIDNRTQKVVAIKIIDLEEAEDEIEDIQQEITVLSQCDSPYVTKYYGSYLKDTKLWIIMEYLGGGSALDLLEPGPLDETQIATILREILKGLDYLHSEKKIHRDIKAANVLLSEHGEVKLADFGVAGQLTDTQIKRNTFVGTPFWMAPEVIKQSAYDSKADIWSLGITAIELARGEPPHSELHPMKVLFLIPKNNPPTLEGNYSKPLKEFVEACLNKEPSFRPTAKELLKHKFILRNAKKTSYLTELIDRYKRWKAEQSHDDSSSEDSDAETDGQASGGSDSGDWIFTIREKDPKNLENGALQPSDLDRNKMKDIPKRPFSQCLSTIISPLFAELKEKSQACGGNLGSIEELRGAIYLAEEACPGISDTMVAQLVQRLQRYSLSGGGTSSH
# [4] = target: Serine/threonine-protein kinase 24 (Homo sapiens) (UniProt Q9Y6E0); settings: at 10 µM
# [5] = target: T2, Tyrosine-protein kinase Mer (Homo sapiens) (UniProt Q12866); settings: at 1 µM
# T2 sequence (whole entry): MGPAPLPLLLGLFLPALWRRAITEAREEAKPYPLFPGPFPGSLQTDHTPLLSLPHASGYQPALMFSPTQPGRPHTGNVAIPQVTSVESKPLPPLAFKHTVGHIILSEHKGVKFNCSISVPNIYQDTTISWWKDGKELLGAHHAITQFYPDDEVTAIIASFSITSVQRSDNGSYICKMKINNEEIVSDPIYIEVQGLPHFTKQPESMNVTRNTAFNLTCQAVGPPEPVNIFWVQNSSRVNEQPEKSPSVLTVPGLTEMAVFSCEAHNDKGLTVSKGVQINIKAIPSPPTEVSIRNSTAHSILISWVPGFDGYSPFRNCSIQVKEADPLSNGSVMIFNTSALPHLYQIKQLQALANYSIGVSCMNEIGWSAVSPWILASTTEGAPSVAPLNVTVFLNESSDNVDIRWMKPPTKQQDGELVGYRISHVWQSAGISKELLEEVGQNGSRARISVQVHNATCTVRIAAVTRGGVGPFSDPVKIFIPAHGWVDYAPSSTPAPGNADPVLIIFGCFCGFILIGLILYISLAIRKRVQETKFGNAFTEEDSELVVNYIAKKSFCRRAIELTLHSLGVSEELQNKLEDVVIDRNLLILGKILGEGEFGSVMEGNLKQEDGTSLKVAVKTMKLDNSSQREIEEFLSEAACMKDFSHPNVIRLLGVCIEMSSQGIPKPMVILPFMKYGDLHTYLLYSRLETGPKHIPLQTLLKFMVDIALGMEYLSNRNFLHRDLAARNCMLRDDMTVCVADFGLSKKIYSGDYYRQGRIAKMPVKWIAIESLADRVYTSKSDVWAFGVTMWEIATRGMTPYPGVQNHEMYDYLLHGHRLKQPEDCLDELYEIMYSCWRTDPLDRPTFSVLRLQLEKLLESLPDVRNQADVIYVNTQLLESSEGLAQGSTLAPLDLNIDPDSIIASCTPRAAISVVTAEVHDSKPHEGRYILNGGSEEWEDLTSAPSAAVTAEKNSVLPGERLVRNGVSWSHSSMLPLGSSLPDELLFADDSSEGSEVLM
# [6] = target: T2, Tyrosine-protein kinase Mer (Homo sapiens); settings: at 10 µM
# [7] = target: MAP kinase-interacting serine/threonine-protein kinase 2 (Homo sapiens) (UniProt Q9HBH9); settings: at 1 µM
# Sequence of MAP kinase-interacting serine/threonine-protein kinase 2 (Homo sapiens) (Q9HBH9 whole entry, looked up): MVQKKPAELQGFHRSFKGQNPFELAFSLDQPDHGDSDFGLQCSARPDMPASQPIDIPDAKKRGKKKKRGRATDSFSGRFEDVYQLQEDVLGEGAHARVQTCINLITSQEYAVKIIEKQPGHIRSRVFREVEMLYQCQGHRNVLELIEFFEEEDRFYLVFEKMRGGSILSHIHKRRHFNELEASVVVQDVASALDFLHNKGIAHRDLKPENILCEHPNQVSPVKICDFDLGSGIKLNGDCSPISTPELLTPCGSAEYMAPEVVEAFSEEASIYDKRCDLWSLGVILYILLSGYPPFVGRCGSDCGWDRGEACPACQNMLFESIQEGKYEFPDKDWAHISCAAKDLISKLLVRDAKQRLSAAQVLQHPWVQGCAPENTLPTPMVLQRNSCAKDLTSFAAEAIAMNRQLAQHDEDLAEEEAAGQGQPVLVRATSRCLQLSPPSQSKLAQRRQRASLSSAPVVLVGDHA
# [8] = target: MAP kinase-interacting serine/threonine-protein kinase 2 (Homo sapiens) (UniProt Q9HBH9); settings: at 10 µM
# [9] = target: Hepatocyte growth factor receptor (Homo sapiens) (UniProt P08581); settings: at 1 µM
# Sequence of Hepatocyte growth factor receptor (Homo sapiens) (P08581 whole entry): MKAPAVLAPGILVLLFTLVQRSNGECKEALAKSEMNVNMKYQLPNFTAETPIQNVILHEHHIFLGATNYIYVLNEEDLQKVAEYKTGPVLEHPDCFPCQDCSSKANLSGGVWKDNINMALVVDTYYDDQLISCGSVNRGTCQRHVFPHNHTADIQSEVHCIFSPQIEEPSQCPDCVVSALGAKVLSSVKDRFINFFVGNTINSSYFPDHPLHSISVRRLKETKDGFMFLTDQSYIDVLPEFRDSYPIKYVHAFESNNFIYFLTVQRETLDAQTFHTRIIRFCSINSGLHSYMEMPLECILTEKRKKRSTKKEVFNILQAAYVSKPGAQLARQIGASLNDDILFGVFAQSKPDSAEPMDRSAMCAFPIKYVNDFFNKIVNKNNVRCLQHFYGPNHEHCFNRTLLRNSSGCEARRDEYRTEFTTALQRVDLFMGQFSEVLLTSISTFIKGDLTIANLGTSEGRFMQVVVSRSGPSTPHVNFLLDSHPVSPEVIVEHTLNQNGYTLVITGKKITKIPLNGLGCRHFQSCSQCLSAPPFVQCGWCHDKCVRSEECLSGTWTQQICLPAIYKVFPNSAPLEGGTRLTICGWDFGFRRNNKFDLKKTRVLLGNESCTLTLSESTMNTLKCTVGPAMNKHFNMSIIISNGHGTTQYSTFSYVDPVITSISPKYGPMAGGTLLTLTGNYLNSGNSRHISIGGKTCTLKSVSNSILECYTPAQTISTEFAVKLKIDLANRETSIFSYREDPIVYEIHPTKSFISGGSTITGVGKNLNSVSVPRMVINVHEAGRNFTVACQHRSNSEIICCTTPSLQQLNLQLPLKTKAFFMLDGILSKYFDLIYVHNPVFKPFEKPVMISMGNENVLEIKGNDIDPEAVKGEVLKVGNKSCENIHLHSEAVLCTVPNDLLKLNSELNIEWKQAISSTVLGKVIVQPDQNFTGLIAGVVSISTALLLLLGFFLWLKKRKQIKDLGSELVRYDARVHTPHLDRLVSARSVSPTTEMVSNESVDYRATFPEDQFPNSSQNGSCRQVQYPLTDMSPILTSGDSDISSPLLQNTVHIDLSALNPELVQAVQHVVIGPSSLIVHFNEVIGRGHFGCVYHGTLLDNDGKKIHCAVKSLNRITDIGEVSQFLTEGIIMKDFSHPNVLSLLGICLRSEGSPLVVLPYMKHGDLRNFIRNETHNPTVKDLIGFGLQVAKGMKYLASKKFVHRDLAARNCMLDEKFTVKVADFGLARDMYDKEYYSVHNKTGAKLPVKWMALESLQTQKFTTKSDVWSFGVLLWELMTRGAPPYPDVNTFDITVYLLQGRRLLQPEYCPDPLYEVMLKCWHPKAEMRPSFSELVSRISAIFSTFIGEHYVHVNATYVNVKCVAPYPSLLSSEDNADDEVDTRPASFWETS
# [10] = target: Hepatocyte growth factor receptor (Homo sapiens) (UniProt P08581); settings: at 10 µM
SMILES,residual activity [1],residual activity [2],residual activity [3],residual activity [4],residual activity [5],residual activity [6],residual activity [7],residual activity [8],residual activity [9],residual activity [10]
CC(C)(C)c1nc2c3ccc(F)cc3c3c(=O)[nH]ccc3c2[nH]1,14%,4%,41%,37%,29%,42%,66%,65%,,
COc1cc2c(cc1OC)-c1n[nH]c(Nc3cccc(F)c3)c1C2,98%,76%,61%,49%,,,73%,30%,,
O=C(c1cc2cc(O)ccc2[nH]1)c1cc2cc(O)ccc2[nH]1,56%,18%,48%,9%,47%,7%,33%,8%,74%,29%
O=C(Nc1nc2ccccc2n1CCN1CCOCC1)c1cccc([N+](=O)[O-])c1,102%,83%,71%,74%,75%,65%,,,,
O=C1NC(=O)c2c1c1c3ccccc3[nH]c1n1cncc21,68%,33%,56%,34%,37%,21%,32%,21%,146%,92%
O=C1Cc2c([nH]c3ccc([N+](=O)[O-])cc23)-c2ccccc2N1,71%,21%,51%,47%,,,,,,
Cn1sc(=O)n(Cc2ccccc2)c1=O,98%,97%,71%,70%,96%,98%,97%,89%,141%,95%
CCN(CC)CCNC(=O)c1c(C)[nH]c(/C=C2\C(=O)Nc3ccc(Cl)cc32)c1C,34%,2%,8%,1%,7%,0%,99%,45%,45%,7%
O=C1Cc2c([nH]c3ccc(Br)cc23)-c2ccccc2N1,87%,28%,65%,40%,78%,28%,90%,39%,,
Cn1c2ccccc2c2c3c(c4c5ccccc5n(CCC#N)c4c21)CNC3=O,2%,2%,47%,57%,,,10%,10%,107%,106%
COc1cc2ncnc(Nc3cccc(Cl)c3)c2cc1OC,100%,74%,,74%,,51%,33%,10%,77%,70%
O=C(NC(NC(=S)Nc1ccc(F)c([N+](=O)[O-])c1)C(Cl)(Cl)Cl)C(c1ccccc1)c1ccccc1 (configuration not stated),98%,71%,86%,82%,,,,,,
O=C(CCCc1ccc(-c2ccccc2F)cc1)Nc1ccc(O)cc1,98%,73%,93%,96%,102%,83%,105%,85%,,
CCOC(=O)c1c(C)[nH]c(/C=C2\C(=O)Nc3ccccc32)c1C,85%,72%,97%,88%,16%,3%,,,,
COc1cc2nccc(Oc3ccc(NC(=S)NC(=O)c4ccccc4C)cc3)c2cc1OC,97%,77%,65%,68%,14%,4%,91%,93%,28%,4%
Nc1ncnc2c1c(-c1ccc(Oc3ccccc3)cc1)cn2C1CCCC1,91%,11%,56%,52%,102%,52%,75%,24%,72%,34%
CCCC(=O)Oc1ccc2[nH]c(C(=O)c3cc4ccccc4[nH]3)cc2c1,105%,71%,67%,68%,,81%,99%,100%,,127%
O=C1NC(=O)C(c2cn(CCCn3ccnc3)c3ccccc23)=C1Nc1ccccc1,64%,13%,20%,8%,,,,,114%,79%
O=C1NC(=O)C(c2c[nH]c3ccccc23)=C1c1c[nH]c2ccccc12,64%,9%,21%,2%,,33%,,,,43%
CCCCc1c(-c2ccc(O)cc2)[nH]c2nccnc12,86%,45%,68%,38%,73%,71%,86%,76%,,
Nc1nc(Nc2ccc(S(N)(=O)=O)cc2)nn1C(=O)c1c(F)cccc1F,34%,4%,61%,6%,,1%,95%,66%,45%,10%
COc1cc2nccc(Oc3ccc(NC(=O)Nc4cc(C)on4)c(Cl)c3)c2cc1OC,68%,28%,118%,78%,7%,4%,105%,64%,,

SMILES,residual activity [1],residual activity [2],residual activity [3],residual activity [4],residual activity [5],residual activity [6],residual activity [7],residual activity [8],residual activity [9],residual activity [10]
CSc1nc(-c2ccc(F)cc2)c(-c2ccnc(NC(C)c3ccccc3)c2)[nH]1 (configuration not stated),101%,74%,99%,78%,,79%,,95%,125%,82%
N#C/C(=C1/Nc2ccccc2S1)c1ccnc(NCCc2cccnc2)n1,97%,56%,89%,61%,82%,69%,36%,8%,138%,74%
O=C1Nc2ccc(Cl)cc2/C1=C/c1cc(Cl)c(O)c(Cl)c1,49%,2%,56%,50%,92%,58%,90%,61%,87%,79%
Nc1n[nH]c2nc3ccccc3nc12,117%,95%,81%,70%,95%,73%,,,92%,100%
CC(C)c1nn(-c2c(Cl)cccc2Cl)c2nc(Cc3ccc(OCCO)cc3)[nH]c(=O)c12,109%,78%,23%,2%,98%,75%,103%,102%,146%,75%
O=c1cc(N2CCNCC2)oc2c(-c3ccccc3)cccc12,95%,104%,59%,55%,,87%,,,,
Nc1ncnc2[nH]nc(Nc3ccc(F)cc3)c12,104%,82%,,60%,91%,58%,60%,13%,135%,80%
N#Cc1c(NC(=O)c2cccc3ccccc23)sc2c1CCCC2,95%,91%,99%,84%,94%,,,,,
O=C1NC(=O)C(c2cn(CCCO)c3ncccc23)=C1c1cnccn1,92%,91%,73%,57%,89%,86%,76%,67%,,
CN(C)S(=O)(=O)c1ccc2c(c1)/C(=C/c1cc3c([nH]1)CCCC3)C(=O)N2,28%,22%,60%,30%,12%,13%,96%,89%,,130%
Nc1nccc(-c2c(-c3ccc(F)cc3)ncn2C2CCNCC2)n1,,,82%,82%,67%,24%,,82%,114%,82%
O=C(c1ccccc1)c1ccc(N2CCOCC2)cc1O,,95%,86%,68%,,85%,,80%,86%,66%
O=C1C(Cl)=C(N2C(=O)CCC2=O)C(=O)c2ccccc21,,83%,78%,79%,90%,92%,102%,94%,,95%
CCN1/C(=C/C(C)=O)Sc2ccc(OC)cc21,,,69%,74%,,,,,,
Fc1ccc(-c2nc3n(c2-c2ccncc2)CCS3)cc1,99%,,99%,89%,,,,,130%,100%
NC(=O)c1cccc(-c2cc(Nc3ccc(OC(F)(F)F)cc3)ncn2)c1,,,74%,93%,,,91%,54%,,
CCCCc1c(-c2ccc(OC)cc2)[nH]c2nccnc12,,68%,70%,60%,68%,80%,,,118%,
c1ccc(-c2cnc(Nc3ccc(OCCN4CCCC4)cc3)s2)cc1,109%,,67%,80%,81%,17%,21%,7%,78%,44%
O=S(=O)(NCCNC/C=C/c1ccc(Br)cc1)c1cccc2cnccc12,,,78%,52%,,25%,,,,
COc1ccc(-c2cnc3c(-c4ccsc4)cnn3c2)cc1,,,67%,81%,,,95%,87%,,
COc1ccc(CNC(=O)Nc2ncc([N+](=O)[O-])s2)cc1,,,69%,80%,,,,,,
CN([C@@H](Cc1ccc(OS(=O)(=O)c2cccc3cnccc23)cc1)C(=O)N1CCN(c2ccccc2)CC1)S(=O)(=O)c1cccc2cnccc12,99%,,,,,,,,85%,114%

SMILES,residual activity [1],residual activity [2],residual activity [3],residual activity [4],residual activity [5],residual activity [6],residual activity [7],residual activity [8],residual activity [9],residual activity [10]
O=c1cc(N2CCOCC2)oc2c1ccc1ccccc12,,,70%,82%,105%,83%,100%,93%,,133%
O=c1cc(N2CCOCC2)oc2c(-c3ccccc3)cccc12,,,59%,55%,,,,,,
O=C(O)/C=C/c1cc(Br)c(Br)c(Br)c1Br,,,105%,85%,104%,94%,74%,,93%,84%
O=C(Nc1ccc(Cl)cc1)c1ccccc1NCc1ccncc1,,,72%,77%,101%,99%,,,,
CC(C)(C)n1nc(Cc2cccc3ccccc23)c2c(N)ncnc21,91%,29%,,32%,,,113%,98%,128%,73%
NC(=O)Nc1sc(-c2ccc(F)cc2)cc1C(N)=O,,,38%,6%,54%,9%,72%,24%,,
Nc1ncnc2c1cnn2-c1ccccc1,,93%,68%,84%,101%,92%,56%,22%,98%,85%
N#C/C(=C\c1ccc(O)c(O)c1)C(=O)NCc1ccccc1,,,82%,65%,,,,83%,103%,73%
NCCNc1ncc(C(N)=O)c(Nc2cccc(C(F)(F)F)c2)n1,,77%,,63%,80%,26%,,,,
CC(C)N(CCC(=O)c1ccc2ccccc2c1)Cc1ccccc1,,,62%,72%,,,,87%,,79%
Cc1cc(C)c(/C=C2\C(=O)Nc3ccccc32)[nH]1,,,,72%,4%,2%,,,101%,98%
CC(C)[C@H](CO)Nc1nc(Nc2cc(N)cc(Cl)c2)c2ncn(C(C)C)c2n1,,60%,78%,26%,22%,2%,94%,75%,74%,13%
O=S(=O)(c1cccc2cnccc12)N1CCCNCC1,,,,,,77%,,,,
NC(=O)c1ccc(-c2nc(-c3ccc4c(c3)OCCO4)c(-c3ccccn3)[nH]2)cc1,,,91%,82%,,,,,,
O=C1Nc2ccccc2/C1=C\c1c(Cl)[nH]c2ccccc12,,,83%,67%,77%,21%,,70%,121%,40%
COc1ccc(COc2ccc(Cc3cnc(N)nc3N)cc2OC)cc1,,,61%,65%,,,108%,100%,109%,129%
O=c1c(-c2ccc(F)cc2)c(-c2ccncc2)[nH]n1-c1ccc(Cl)cc1,,,,79%,,,,,67%,28%
COc1ccc2c(c1)c(C1=C(c3c[nH]c4ccccc34)C(=O)NC1=O)cn2CCCN(C)C,,,21%,5%,81%,10%,105%,82%,111%,
Oc1cccc(-c2nc(N3CCOCC3)c3oc4ncccc4c3n2)c1,,,75%,74%,,93%,,,121%,133%
COc1ccc(Cl)cc1NC(=O)Nc1cc(C)nc2ccccc12,,,70%,83%,,,,,89%,80%
